High-throughput results from PubChem BioAssay.
KB-V1 cytotox: KB-V1 MDR subline cytotoxicity. KB-V1 MDR cells viability, CellTiter-Glo, 72 h. Potency, µM (highest dose often 46.1 µM), actives largely listed as cytotoxic. 400,000 compounds, 3.4% hits; further: nearly all actives have a fitted effect of over 60% in size
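Readout: CellTiter-Glo luminescence, 10 min after addition. Cells: KB-V1 MDR subline, 72 h at 37 degrees C with compound. Analysis: corrected, normalized data fitted to concentration-effect curves.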
KB-3-1 cytotox: kills parental KB-3-1 adenocarcinoma cells. AID 1347075. 400,000 compounds, 1.4% hits. Potency, µM (series often up to 46.1 µM), most hits filed as cytotoxic. KB-3-1 viability, CellTiter-Glo ATP luminescence, 72 h; further: nearly all actives have a fitted effect of over 60% in size
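Parental KB-3-1 viability, qHTS format: 72 h compound exposure, 37 °C; CellTiter-Glo; media-only wells and DMSO plates as controls; concentration-effect fits on corrected data.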
ELG1 DNA repair: blocks ELG1-dependent DNA repair in HEK293T cells. Potency, µM (titrated, usually from 46.1 µM), actives largely listed as inhibitors. 330,000 compounds, 2.3% hits. HEK293T ELG1-luciferase reporter, luminescence, 16 h; DNA damage induced by 5-fluorouridine; further: nearly all actives have a fitted effect of over 55% in size
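Quantitative HTS, concentration-response format. 2,000 cells/well co-treated with 5-fluorouridine and compound, 16 hr in 5% CO2 at 37 °C; ONE-Glo luminescence read after 30 min.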
MCF10A rereplic: inducers of DNA re-replication in MCF 10A breast cells; Potency, µM (doses to about 46.1 µM), most hits filed as activators; MCF 10A DNA re-replication, Hoechst nuclear intensity, 48 h; AID 624296; 350,000 compounds, 2.9% hits; further: nearly all actives have a fitted effect of over 50% in size
SW480 rerep: induces DNA re-replication in SW480 colon adenocarcinoma cells | SW480 DNA re-replication, Hoechst DNA content imaging, 48 h | Potency, µM (top dose mostly 46.1 µM), usual class: activators | 340,000 compounds, 1.8% hits | AID 624297; further: nearly all actives have a fitted effect of over 55% in size
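Hoechst fluorescence of nuclei (405 nm excitation, 500-530 nm emission) measured by plate-scanning imager after 48 hr compound exposure at 37 C; re-replication scored as increased number of nuclei with elevated intensity.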
Each line names hits and unclear results; the compound was inactive in the other large screens; ! = a repeat was not active. The list is not random: actives were taken first. Their share in the collection is about 8.1%. The call rests on the fitted dose curve; in most records, active means well fitted curve in the direction sought with a large enough effect; inconclusive means small, poorly fitted or top-dose-only effect, or another doubt; inactive means no such curve, though single readings can be large; an effect the other way counts as inactive or inconclusive.

O=C(CN1C(=O)c2ccccc2C1=O)NCCc1c[nH]c2ccc(Cl)cc12	KB-V1 cytotox inconclusive
CC1CCCCN1c1nnc(N)s1 (centres undefined)	none
CCc1cc(Cn2nc(-c3ccccc3)cc2C(=O)NCc2cccc(Br)c2)on1	KB-V1 cytotox 23µM, KB-3-1 cytotox inconclusive, ELG1 DNA repair inconclusive, MCF10A rereplic inconclusive
O=C(Nc1c2c(nn1-c1cccc(Cl)c1)CS(=O)(=O)C2)c1ccco1	none
Cc1ccc(SCCC(=O)Nc2ccccc2C(=O)N2CCOCC2)cc1	KB-V1 cytotox 23.1µM
Cc1c([N+](=O)[O-])oc2c1C(=O)NCCC2	none (no result: ELG1 DNA repair, MCF10A rereplic, SW480 rerep)
CCC(c1nnc(SCC(=O)NCCc2ccc(OC)c(OC)c2)n1Cc1ccccc1)N(C)C (centres undefined)	MCF10A rereplic 0.651µM
Sc1oc(-c2ccccc2)cc1C=Nc1ccccc1	ELG1 DNA repair inconclusive, MCF10A rereplic inconclusive, SW480 rerep 13µM
CN(c1ccccc1)c1nc(N)c(C#N)c(CC#N)c1C#N	KB-V1 cytotox 7.3µM, KB-3-1 cytotox 15µM
COc1cc2oc(=O)cc(-c3ccc(-c4ccc(CO)cc4)cc3)c2c(OC)c1OC	ELG1 DNA repair 5.8µM, MCF10A rereplic inconclusive
Cc1ccc(-c2nnc(-c3ccc4ccccc4c3)o2)cc1	KB-3-1 cytotox inconclusive, MCF10A rereplic 6.5µM, SW480 rerep inconclusive (no result: ELG1 DNA repair)
C/C(CC(=O)Nc1ccccn1)=N\NC(=O)c1ccccc1O	KB-3-1 cytotox inconclusive, ELG1 DNA repair inconclusive, SW480 rerep 1.3µM
O=C(Cc1ccc(Br)cc1)NC1CCN(Cc2ccccc2)CC1	KB-V1 cytotox 18µM, KB-3-1 cytotox inconclusive, ELG1 DNA repair inconclusive, MCF10A rereplic inconclusive
COC(=O)c1nn(-c2c(C)n(C)n(-c3ccccc3)c2=O)cc1O	MCF10A rereplic 4.1µM
COc1ccc(CN(C)C(=O)C2CC(=O)N(c3ccc4c(c3)OCCO4)C2)cc1 (centres undefined)	none (no result: ELG1 DNA repair, MCF10A rereplic, SW480 rerep)
COCC(=O)N/N=C\c1ccc(OC/C=C/c2ccccc2)c(OC)c1	KB-V1 cytotox 12µM, ELG1 DNA repair inconclusive, MCF10A rereplic inconclusive, SW480 rerep inconclusive
CCOC(=O)c1sc(NC(=O)CSc2ncn[nH]2)c(C#N)c1C	MCF10A rereplic 2.9µM, SW480 rerep 9.2µM
c1ccc(-c2cn(-c3ccccc3)c3[n+]2CCS3)cc1	KB-V1 cytotox inconclusive, KB-3-1 cytotox inconclusive, ELG1 DNA repair 4.61µM
Cc1ccc(N(C)S(=O)(=O)c2ccc(-c3cnc(C4CC4)o3)cc2)cc1	KB-V1 cytotox 2.9µM!, KB-3-1 cytotox 3.3µM!, MCF10A rereplic inconclusive, SW480 rerep inconclusive
O=C1c2ccccc2C(=O)c2c(/C=C/N3CCCCC3)ccnc21	KB-V1 cytotox 2.31µM, KB-3-1 cytotox 7.31µM, MCF10A rereplic inconclusive, SW480 rerep 20.6µM (no result: ELG1 DNA repair)
CC1CCCCN1C(=O)c1cccc(NC2=C(Cl)C(=O)N(Cc3ccccc3)C2=O)c1 (centres undefined)	KB-V1 cytotox inconclusive, KB-3-1 cytotox inconclusive, ELG1 DNA repair 10µM, MCF10A rereplic 23µM, SW480 rerep inconclusive
Cc1ccc2c(c1)c(N=NC(N)=S)c(O)n2Cc1ccccc1	none
Cc1cc(C)n(C(=O)/C(C#N)=N/Nc2cc(Cl)cc(Cl)c2)n1	KB-V1 cytotox inconclusive, ELG1 DNA repair 16.4µM, MCF10A rereplic inconclusive
C/C(=N/NC(=O)c1ccc(C)s1)c1cccc(NC(=O)COc2ccc(Cl)cc2Cl)c1	ELG1 DNA repair inconclusive, MCF10A rereplic 9.2µM, SW480 rerep inconclusive
CSc1ccc(Cn2c(C)c(C(=O)NCc3ccc(C(C)C)cc3)sc2=O)cc1	KB-V1 cytotox 16µM, KB-3-1 cytotox 18µM (no result: ELG1 DNA repair, MCF10A rereplic, SW480 rerep)
C=Cc1ccc(Cn2c(C)c(C(=O)NCc3ccc4c(c3)OCCO4)sc2=O)cc1	KB-V1 cytotox 9.2µM, KB-3-1 cytotox inconclusive (no result: ELG1 DNA repair, MCF10A rereplic, SW480 rerep)
C/C(=N\NC(=O)C1COc2ccccc2O1)c1ccc(C)o1 (centres undefined)	none
CCc1ccc(-c2cc(C(=O)N3N=C(C(F)F)CC3(O)C(F)F)c3ccccc3n2)cc1 (centres undefined)	KB-V1 cytotox 18µM, KB-3-1 cytotox inconclusive, ELG1 DNA repair inconclusive, MCF10A rereplic 9.2µM
CCOc1cc2[nH]c(=S)n(CCC(=O)N3CCc4ccccc4C3)c(=O)c2cc1OCC	none
O=C(N/N=C/c1ccc(O)cc1O)c1ccc(CN2C(=O)c3cccc4cccc2c34)cc1	KB-V1 cytotox inconclusive, KB-3-1 cytotox inconclusive, ELG1 DNA repair 2.91µM, MCF10A rereplic inconclusive, SW480 rerep inconclusive
CCOc1ccccc1-c1nc(C(N)=O)c2[nH]c(=O)n(-c3cccc(C)c3)c2n1	KB-V1 cytotox inconclusive, ELG1 DNA repair inconclusive
O=C(N/N=C/c1ccc(O)c([N+](=O)[O-])c1)C(O)(c1ccccc1)c1ccccc1	KB-V1 cytotox inconclusive
CCn1cc(C(=O)OCC(=O)c2cc(C)n(-c3cccc(C(F)(F)F)c3)c2C)c(=O)c2ccc(C)nc21	KB-V1 cytotox 23µM, ELG1 DNA repair inconclusive
COc1ccc(NC(=O)Cn2ncc(Cl)c(Cl)c2=O)cc1S(=O)(=O)N1CCOCC1	ELG1 DNA repair inconclusive, MCF10A rereplic 4.1µM, SW480 rerep 4.6µM
COc1ccc(CCNC(=S)Nc2ccc(OC)cc2)cc1	none
COc1cccc(NC(=O)[C@@H]2CCC(=O)N2C2OC(=O)c3ccccc32)c1 (some centres undefined)	none
Cc1cc2nc(/C(C#N)=C/c3ccncc3)[nH]c2cc1C	MCF10A rereplic 23µM, SW480 rerep 13µM
Cc1ccc(-n2[nH]c(C)c(/C=N/c3ccccn3)c2=O)cc1	KB-3-1 cytotox inconclusive
CC(C)(C)C1CCc2onc(C(=O)N3CCOCC3)c2C1 (centres undefined)	KB-V1 cytotox 21µM
Cc1cccc(OCCC(=O)Nc2ccc(C)c(S(=O)(=O)N3CCOCC3)c2)c1	KB-3-1 cytotox inconclusive, ELG1 DNA repair inconclusive
O=C1Cc2ccccc2C(c2ccc(Br)cc2)N1 (centres undefined)	KB-V1 cytotox inconclusive, ELG1 DNA repair inconclusive, SW480 rerep inconclusive
COC(=O)c1ccccc1NC(=O)c1ccc2nc(CCc3ccccc3)oc2c1	none (no result: ELG1 DNA repair, MCF10A rereplic, SW480 rerep)
COc1cccc(NC(=O)CN(C)C(=O)C2CC3C=CC2C3)c1 (centres undefined)	ELG1 DNA repair inconclusive
O=C(O)c1ccc(CN2C(=O)c3ccc(C(=O)O)cc3C2=O)cc1	none
Cc1cc(NC(=O)CN2CCOCC2)n(-c2nc3ccccc3s2)n1	KB-V1 cytotox inconclusive, MCF10A rereplic 14.6µM (no result: ELG1 DNA repair)
C=CC[n+]1ccn(-c2nc3ccccc3nc2[N-]S(=O)(=O)c2cccs2)c1	ELG1 DNA repair inconclusive, SW480 rerep inconclusive
CC(CC(=O)Nc1ccc(Cl)c(S(=O)(=O)N2CCOCC2)c1)c1ccccc1 (centres undefined)	KB-V1 cytotox 2.1µM, KB-3-1 cytotox 4.6µM, ELG1 DNA repair 8.2µM, MCF10A rereplic inconclusive
